Measurements: the supplement of paper PMC6555819

Experiments:
Experiment in all cases: PBM binding z-score (relative to random genomic background probes); higher = stronger binding; sequences stand for … in GC…GCGATTGACAGCGTAGAATGAAGG
[1] = system: FXR:RXRa (NR concentration 270 nM, RXRa partner concentration 90 nM)
Summary of the method: (§1)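 Each nuclear receptor dimer, without ligand, was incubated for 1 h on custom Agilent 4×180K protein-binding microarrays. Binding was detected with antibodies against each partner (one per run), and scanned fluorescence was regression-normalized. The binding z-scores are referenced to random human genomic background probes.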

[2] = system: LXRa:RXRa (NR concentration 270 nM, RXRa partner concentration 90 nM)
Summary of the method: as §1

[3] = system: LXRa homodimer (NR concentration 270 nM)
Summary of the method: as §1

[4] = system: LXRb:RXRa (NR concentration 270 nM, RXRa partner concentration 90 nM)
Summary of the method: as §1

[5] = system: LXRb homodimer (NR concentration 270 nM)
Summary of the method: as §1

[6] = system: PPARa:RXRa (NR concentration 270 nM, RXRa partner concentration 90 nM)
Summary of the method: as §1

[7] = system: PPARg:RXRa (NR concentration 180 nM, RXRa partner concentration 90 nM)
Summary of the method: as §1

[8] = system: PPARg:RXRa 270nM:90nM, anti-RXR (NR concentration 270 nM, RXRa partner concentration 90 nM)
Summary of the method: as §1

[9] = system: PPARg:RXRa 30nM:10nM, anti-RXR (NR concentration 30 nM, RXRa partner concentration 10 nM)
Summary of the method: as §1

[10] = system: PPARg:RXRa 90nM:30nM, anti-RXR (NR concentration 90 nM, RXRa partner concentration 30 nM)
Summary of the method: as §1

[11] = system: PPARg:RXRa DBDmut IVT, anti-RXR (DBD mutation: RXRa K156A/R161A, NR concentration 270 nM, RXRa partner concentration 90 nM)
Summary of the method: as §1

[12] = system: PPARg:RXRa IVT, anti-PPARg (NR concentration 270 nM, RXRa partner concentration 90 nM)
Summary of the method: as §1

[13] = system: PPARg DBDmut:RXRa IVT, anti-PPARg (DBD mutation: PPARg1 K132A/R137A, NR concentration 270 nM, RXRa partner concentration 90 nM)
Summary of the method: as §1

[14] = system: PPARg DBDmut IVT, anti-PPARg (DBD mutation: PPARg1 K132A/R137A, NR concentration 270 nM)
Summary of the method: as §1

[15] = system: PPARg homodimer (NR concentration 180 nM)
Summary of the method: as §1

[16] = system: PXR:RXRa (NR concentration 270 nM, RXRa partner concentration 90 nM)
Summary of the method: as §1

[17] = system: PXR homodimer (NR concentration 270 nM)
Summary of the method: as §1

[18] = system: RARa homodimer (NR concentration 270 nM)
Summary of the method: as §1

[19] = system: RARb:RXRa (NR concentration 270 nM, RXRa partner concentration 90 nM)
Summary of the method: as §1

[20] = system: RARa:RXR (NR concentration 270 nM, RXRa partner concentration 90 nM)
Summary of the method: as §1

Row | Sequence | PBM binding z-score [1] | PBM binding z-score [2] | PBM binding z-score [3] | PBM binding z-score [4] | PBM binding z-score [5] | PBM binding z-score [6] | PBM binding z-score [7] | PBM binding z-score [8] | PBM binding z-score [9] | PBM binding z-score [10] | PBM binding z-score [11] | PBM binding z-score [12] | PBM binding z-score [13] | PBM binding z-score [14] | PBM binding z-score [15] | PBM binding z-score [16] | PBM binding z-score [17] | PBM binding z-score [18] | PBM binding z-score [19] | PBM binding z-score [20]
1 | CGTCCAAGGTCAGTGAGGTCAGTGAATGCCGAGT | 5.29 | 4.25 | 2.06 | 3.89 | -0.0298 | 4.72 | 3.46 | 4.07 | 0.585 | 2.61 | 3.14 | 3.83 | -0.101 | -0.804 | 3.15 | 5.76 | 11.8 | 0.545 | 5.51 | 
2 | CAATCTAGGTCACGAAAGGTCAAAGTCGAATGAC | 7.83 | 8.36 | 8 | 7.57 | 3.05 | 6.84 | 10.7 | 8.68 | 7.62 | 9.02 | 8.53 | 9.13 | 5.67 | 4 | 6.67 | 7.2 | 3.37 | 4.3 | 5.76 | 
3 | TAGCCTAGGTCAAGCGGGCCAGTATAGTGTCGGC | 4.12 | 3.15 | 0.0899 | 1.78 | -0.385 | 3.62 | 2.12 | 2.59 | 0.103 | 1.32 | 2.36 | 2.99 | -0.422 | -0.858 | 0.96 | 1.38 | -0.618 | -0.521 | 4.04 | 2.42
4 | ACTAGCAGGCCAAGGGTGACTCAAGATTAGTCCG | -0.498 | -0.205 | -0.435 | -0.119 | -1 | 2.13 | 4.45 | 5.29 | 3.6 | 5.35 | 0.931 | 1.84 | -0.0543 | -0.633 | -0.412 | -0.0749 | -0.354 | -0.894 | 0.8 | 0.264
5 | ATATGGAGGTTAAGGGTCATTCAGGTTGGTTCGC | 6.25 | 5.67 | 3.97 | 5.2 | 1.77 | 6 | 9.22 | 8.75 | 7.43 | 10.3 | 3.59 | 5.42 | 3.41 | 2.22 | 4.57 | 6.14 | 3.95 | 3.41 | 3.97 | 
6 | CCAGAAAGGTGAAAGGTAACTCAGTCTGGTACGC | 2.31 | 2.14 | -0.21 | 2.12 | -0.446 | 5.13 | 6.55 | 6.26 | 4.77 | 6.27 | 4.19 | 4.68 | 0.791 | 0.428 | 1.51 | 2.26 | 0.172 | 0.674 | 3.3 | 
7 | CGTCCAAGGTCAAAGGTCAGTAAAGAGATGACGG | 8.12 | 6.87 | 3.18 | 6.62 | 2 | 7.32 | 10.8 | 9.28 | 7.89 | 9.37 | 4.06 | 5.78 | 0.533 | 0.691 | 4.4 | 7.16 | 1.34 | 4.03 | 5.99 | 
8 | TTACCAAGGTGAAAGGTCGGTGATGCACGCCTTG | 2.27 | 1.8 | -0.377 | 1.34 | -0.609 | 4.27 | 7.36 | 6.88 | 6.6 | 7.95 | 2.41 | 4.51 | 1.85 | 0.075 | 1.26 | 2.17 | -0.356 | -0.0129 | 2.65 | 3.77
9 | ACTCGGAGGACAAAGGTCACAGCTACGCCAGTGA | 5.25 | 5.76 | 3.07 | 4.75 | 0.774 | 5.97 | 9.11 | 7.86 | 6.87 | 8.74 | 1.61 | 4.71 | 0.569 | -0.0483 | 5.62 | 5.5 | 0.867 | 3.36 | 5.12 | 6.75
10 | CCTTGCGGGTCACTGACAGGTTATAGCATTTGGA | 4.69 | 3.74 | 0.0362 | 2.95 | -0.459 | 5.05 | 5.18 | 4.76 | 1.63 | 3.47 | 4.94 | 5.29 | -0.0944 | -0.215 | 2 | 3.05 | -0.0222 | 0.173 | 3.63 | 
11 | TGAATGAAGTTAAAGATCAGGGAACGTGGCGTCG | -0.402 | -0.168 | -0.348 | -0.389 | -0.518 | 0.212 | 0.843 | 1.61 | 0.713 | 1.3 | -0.838 | -0.0985 | 0.102 | 0.236 | -0.094 | -0.563 | -0.811 | -0.374 | -0.227 | -0.169
12 | GGAACGAGGGCAAAGGTGATAGCATCTGTCGACG | 2.08 | 1.64 | -0.402 | 1.23 | -0.651 | 4.97 | 9.32 | 8.6 | 7.51 | 9.41 | 5.67 | 5.29 | 0.379 | 0.895 | 1.42 | 1.9 | 0.114 | 0.0137 | 2.72 | 
13 | CCTTACGGGTCAAGGTTATATCACGGGTGGTACG | 5.41 | 3.89 | 0.787 | 3.34 | 0.134 | 4.99 | 4.26 | 4.7 | 1.6 | 3.52 | 1.74 | 3.78 | 0.607 | 0.522 | 2.64 | 3.63 | 0.951 | 0.89 | 4.15 | 
14 | ATCCAAAGGTCGAGGTGAGTATAGAGAAAGGGAA | 4.69 | 4.08 | 0.242 | 3.36 | 0.755 | 4.91 | 4.74 | 4.86 | 1.7 | 3.57 | 0.646 | 2.87 | 1.42 | 1.42 | 1.71 | 2.84 | 0.536 | 1.18 | 4.43 | 
